Results reported in PubChem BioAssay (NCI).
Values joined by “and” are separate entries in the source; they are usually repeats but may differ in a detail not shown here. Equal values may be shown once. This is part of a sample that, as a whole, favours compounds with a hit. Of some 83,000 tested, about 20% had one in any assay.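 Step 1: grow cells in 96-well plates. Step 2: add test compound at a single concentration. Step 3: incubate 48 h. Step 4: record percent growth.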 A number with no mark means an inactive call. Active and inactive are the calls of the source. Rule for the calls: active = growth percent below 10; inactive = the rest.

What follows are molecules tested on MDA-MB-468 breast (assay: NCI-60 one-dose screen, 48 h (100 = growth as untreated, 0 = no growth, -100 = all killed)). Conditions: 10 µM unless noted.

Compound | growth
CCOC(=O)C/C(C)=N\O | 98.2%
CC(=O)Nc1ccc(NC(C)=O)c2c1C(=O)c1ccccc1C2=O | 107%
COc1ccc(OC2=C(C#N)C(=N)N3c4ccccc4Sc4ccccc4C3N2)cc1 (stereo unspecified) | 94.5%
CC(NNC(=S)N1CCCCCC1)c1ccc2ccccc2n1 (stereo unspecified) | 30.3%
N#CC1=C(N)Oc2c(sc3c(Br)cccc23)C1c1ccc(F)cc1 (stereo unspecified) | 11%
NC(=O)c1ccc(Br)o1 | 103%
Cn1cnc2c(N3CCN(C(=O)OCc4ccc5c(Cl)cc(Cl)c(O)c5n4)CC3)nc(Cl)nc21 | 72.5%
CCCCCCCCCCCCNC(=O)[C@H]1CSC(c2cc(Br)cs2)N1 (stereo partly specified) | -48.7% (active)
COC(=O)C[C@@H]1CC=CC(=O)/C1=C(O)/C=C/c1ccccc1 | -85.5% (active)
Nc1ncnc2nc(Br)[nH]c12 | 102%
CC(=O)C1=C(C)NC(SCc2nnc(-c3ccc(C)cc3)o2)=NC1c1ccc(F)cc1 (stereo unspecified) | 93.4%
NC(=O)c1c(NC(=S)Nc2ccc(OC(F)(F)F)cc2)sc2c1CCC1(C2)OCCO1 | 94.7%
COCCCNc1nc(NC(=O)c2cc(Br)cc(C(F)(F)F)c2)cc(-c2cccnc2)n1 | 82.8%
COc1ccc2c(c1)c1nc3cc(C)c(C)cc3nc1n2CCN(C)C | -2.58% (active)
CSc1nc(N)c(N=Nc2ccc(S(=O)(=O)Nc3nnc(C)s3)cc2)c(=O)[nH]1 | 93.4%
Brc1ccc(-c2cn3ccnc3c(-c3ccc(Br)cc3)n2)cc1 | 33.2%
Cn1cc(C(=O)c2nc(-c3c[nH]c4ccccc34)no2)c2cc(F)ccc21 | 63%
CS(=O)(=O)c1ccc(-n2nc(-c3ccc(Br)cc3)c3ccccc3c2=O)cc1 | 100%
COc1cc(N=C2C(=O)N(Cc3ccccc3)c3ccccc32)cc(OC)c1OC | 103%
O=C(CCCN1CCOCC1)Nc1ccc(Cn2nnc3c2C(=O)c2nnn(Cc4ccc(NC(=O)CCCN5CCOCC5)cc4)c2C3=O)cc1 | -74.7% (active)
C=CCn1c(SCC(=O)c2ccccc2)nnc1-c1c[nH]c2ccccc12 | 87.7%
COc1ccc(OC)c([C@H]2c3[nH]c4ccccc4c3C[C@H]3C(=O)N(CCCCCCC(=O)NO)CC(=O)N23)c1 | 74.9%
COc1cc(C(=O)c2ccc3c(c2)OCO3)cc(OC)c1OC | 9.88% (active) and -4.92% (active)
O=C(Nc1ccc(-n2ccc3c(NC(=O)c4ccccc4)ncnc32)cc1)Nc1cccc(Cl)c1Cl | -35.7% (active)
COC(=O)C1C2CC3c4[nH]c5cc(OC)ccc5c4CCN3CC2CC(OC2CCCCO2)C1OC (stereo unspecified) | 95.5%
CCCCO[C@@H]1C=C2[C@H]3CC(C)(C)C(=O)C[C@]3(C(=O)O[C@@H]3O[C@H](CO[C@@H]4O[C@H](CO)[C@@H](OC5OC(C)C(O)C(O)C5O)[C@H](O)[C@H]4O)[C@@H](O)[C@H](O)[C@H]3O)CC[C@@]2(C)[C@]2(C)CC[C@H]3C(C)(C)C(=O)CC[C@]3(C)[C@@H]12 (stereo partly specified) | 101%
